# Reference: PubChem BioAssay (NCI)
# Where “and” joins values, the source holds several entries; their conditions need not be identical. Identical values can stand only once. This is part of a sample that, as a whole, favours compounds with a hit. Of some 79,000 tested, about 15% had one in any assay. A structure can be active in one record and inactive in another. Calls of active or inactive are those of the source. Rule as the data show it: active = growth inhibition above about 70%; inactive = the rest.
# Key:
# [1] = NCI Yeast Anticancer Drug Screen. Data for the rad50 strain (AID 155);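 also: 0% = growth of vehicle-only cultures of the same strain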; conditions: S. cerevisiae rad50 strain growth inhibition, stronger effect = higher value
# Summary of the method: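 Vehicle-treated cultures provide the reference for the growth inhibition reported for compound-exposed, repair-deficient yeast.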
# [2] = NCI Yeast Anticancer Drug Screen. Data for the mec2-1 strain (AID 157); conditions: S. cerevisiae mec2-1 strain, stronger effect = higher value
# Summary of the method: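 Using mec2-1 yeast: add compound, measure growth, express inhibition versus vehicle-treated cultures.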
# [3] = NCI Yeast Anticancer Drug Screen. Data for the sgs1 mgt1 strain (AID 161);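 also: 0% = growth of cultures given vehicle only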; conditions: S. cerevisiae sgs1 mgt1 strain, stronger effect = higher value
# Summary of the method: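 Percent growth inhibition was derived by comparing compound-exposed mutant yeast with vehicle-exposed cultures. The strain carries alterations in DNA damage repair.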
# [4] = NCI Yeast Anticancer Drug Screen. Data for the cln2 rad14 strain (AID 165);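 also: 0% = growth equal to vehicle treated cultures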; conditions: S. cerevisiae cln2 rad14 strain, stronger effect = higher value
# Summary of the method: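 Yeast strain cln2 rad14, bearing defects in cell cycle control and DNA repair, serves as the test system; values reflect growth inhibition compared with vehicle.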
# [5] = NCI Yeast Anticancer Drug Screen. Data for the bub3 strain (AID 167); conditions: S. cerevisiae bub3 mutant strain, stronger effect = higher value
# Summary of the method: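 Mutant yeast screening strain plus compound; vehicle-treated cultures serve as the 0% inhibition reference.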
# [6] = NCI Yeast Anticancer Drug Screen. Data for the mlh1 rad18 strain (AID 175); conditions: S. cerevisiae mlh1 rad18 strain growth inhibition, stronger effect = higher value
# Summary of the method: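 Steps: expose repair-defective yeast to compound; measure growth; express inhibition against vehicle-treated controls.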
# [7] = at 5.0 µM (retest, dose inferred, filed as 0.5)
# [8] = at 50.0 µM (retest, dose inferred, filed as 5.0)
SMILES,"growth inhibition [1, 7]","growth inhibition [1, 8]",growth inhibition ([1]; at 50.0 µM),"growth inhibition [2, 7]","growth inhibition [2, 8]",growth inhibition ([2]; at 50.0 µM),"growth inhibition [3, 7]","growth inhibition [3, 8]",growth inhibition ([3]; at 50.0 µM),"growth inhibition [4, 7]","growth inhibition [4, 8]",growth inhibition ([4]; at 50.0 µM),"growth inhibition [5, 7]","growth inhibition [5, 8]",growth inhibition ([5]; at 50.0 µM),"growth inhibition [6, 7]","growth inhibition [6, 8]",growth inhibition ([6]; at 50.0 µM)
c1ccc(-c2ccccn2)nc1,-4% (inactive) and 2% (inactive),76% (active) and 90% (active),79.8% (active) and 81.1% (active),0% (inactive) and 1% (inactive),53% (inactive) and 61% (inactive),70.9% (active) and 55.6% (inactive),8% (inactive) and -2% (inactive),74% (active) and 75% (active),66% (inactive) and 77.8% (active),4% (inactive) and -5% (inactive),61% (inactive) and 51% (inactive),29.1% (inactive) and 21.4% (inactive),-23% (inactive) and 0% (inactive),87% (active) and 86% (active),82.5% (active) and 64.2% (inactive),-3% (inactive) and 2% (inactive),85% (active) and 84% (active),68% (inactive) and 75.9% (active)
C/C(=N\N=C(\[Se])N1CCN(c2ccccn2)CC1)c1ccccn1,-2% (inactive),88% (active),70.3% (active),-1% (inactive),98% (active),70% (inactive),5% (inactive),95% (active),82% (active),-9% (inactive),83% (active),9.4% (inactive),9% (inactive),96% (active),93.2% (active),59% (inactive),93% (active),78.2% (active)
CN(C)CC1CCCCC1=O (stereo not given),-169% (inactive),36% (inactive),73.7% (active) and 1.45% (inactive) and -1.35% (inactive),-52% (inactive),-24% (inactive),56.2% (inactive) and -13.8% (inactive) and -15.9% (inactive),-67% (inactive),-6% (inactive),47.4% (inactive) and -15.4% (inactive) and -9.6% (inactive),-77% (inactive),3% (inactive),59.5% (inactive) and 8.3% (inactive) and 0.7% (inactive),-69% (inactive),-26% (inactive),35% (inactive) and -23.4% (inactive) and -3.6% (inactive),-131% (inactive),-38% (inactive),71.9% (active) and 18.1% (inactive) and 5.25% (inactive)
O=C1NC(=O)C([N+](=O)[O-])C(=O)N1,0% (inactive),-5% (inactive),62.9% (inactive),-14% (inactive),-4% (inactive),30.1% (inactive),9% (inactive),-8% (inactive),34.5% (inactive),29% (inactive),39% (inactive),48.5% (inactive),15% (inactive),43% (inactive),66.8% (inactive),10% (inactive),16% (inactive),18.8% (inactive)
CCCCCCCCCCCCCCCCCC(=O)[O][Hg][c]1ccccc1,33% (inactive),96% (active),90.7% (active),43% (inactive),98% (active),91.5% (active),100% (active),99% (active),94% (active),99% (active),100% (active),92.3% (active),99% (active),100% (active),90% (active),34% (inactive),100% (active),90.2% (active)
S=C(SSC(=S)N1CCCCC1)N1CCCCC1,50% (inactive),99% (active),9.4% (inactive) and 16.8% (inactive),55% (inactive),99% (active),13.6% (inactive) and 5.4% (inactive),48% (inactive),99% (active),18.5% (inactive) and 12.8% (inactive),55% (inactive),99% (active),24.9% (inactive) and 19.5% (inactive),70% (active),99% (active),9.8% (inactive) and 4.25% (inactive),34% (inactive),99% (active),54.8% (inactive) and 12.6% (inactive)
Cc1cccc(C)c1NC(=O)/C(CC(=O)CC(c1ccccc1)c1c(O)c2ccccc2oc1=O)=N/O (stereo not given),26% (inactive),60% (inactive),1.1% (inactive),20% (inactive),34% (inactive),-5.8% (inactive),13% (inactive),55% (inactive),-1.5% (inactive),28% (inactive),45% (inactive),-10.4% (inactive),35% (inactive),50% (inactive),4.85% (inactive),25% (inactive),43% (inactive),2.1% (inactive)
CCn1c(O)c(C(=O)NC(C)c2ccc([N+](=O)[O-])cc2)c(=O)n(CC)c1=S (stereo not given),31% (inactive),91% (active),86.5% (active),33% (inactive),96% (active),91.4% (active),24% (inactive),83% (active),90.6% (active),17% (inactive),46% (inactive),88.8% (active),9% (inactive),78% (active),89.3% (active),35% (inactive),92% (active),87% (active)
Nc1ccc(Cl)cc1C(=O)c1ccccc1Cl,-3% (inactive),99% (active),97.4% (active),-3% (inactive),99% (active),97.2% (active),-2% (inactive),99% (active),97.5% (active),-9% (inactive),98% (active),80.8% (active),-12% (inactive),99% (active),87.5% (active),-1% (inactive),99% (active),96.8% (active)
NCC(O)c1cccc(O)c1 (stereo not given),-18% (inactive),77% (active),70.3% (active),-12% (inactive),50% (inactive),40.2% (inactive),-8% (inactive),51% (inactive),66.3% (inactive),24% (inactive),65% (inactive),60% (inactive),12% (inactive),77% (active),75.2% (active),11% (inactive),92% (active),65.3% (inactive)
CCC(C)(C)c1ccc(OP(=S)(S)Oc2ccc(C(C)(C)CC)cc2)cc1,-1% (inactive),92% (active),88.5% (active),3% (inactive),96% (active),68.7% (inactive),-7% (inactive),95% (active),94.9% (active),4% (inactive),90% (active),90.7% (active),-1% (inactive),94% (active),31.5% (inactive),-4% (inactive),95% (active),90.5% (active)
ClC1=NSSC1(Cl)Cl,16% (inactive),96% (active),90.4% (active),16% (inactive),99% (active),92.5% (active),18% (inactive),99% (active),91.2% (active),20% (inactive),78% (active),87.7% (active),21% (inactive),99% (active),90.3% (active),17% (inactive),90% (active),92.2% (active)
Nc1cc(Cl)ccc1C(=O)c1ccccc1Cl,-1% (inactive),98% (active),98.8% (active),-4% (inactive),99% (active),99% (active),2% (inactive),98% (active),98.8% (active),-6% (inactive),98% (active),96.8% (active),-9% (inactive),98% (active),98% (active),-4% (inactive),99% (active),98.2% (active)
O=[N+]([O-])c1csc([N+](=O)[O-])c1,99% (active),99% (active),99.3% (active),97% (active),99% (active),99.7% (active),95% (active),99% (active),99.5% (active),75% (active),99% (active),98.8% (active),89% (active),99% (active),99.2% (active),99% (active),99% (active),99.3% (active)
CC(C)C1(NC(=O)C2C=C3c4cccc5[nH]cc(c45)CC3N(C)C2)OC2(O)C3CCCN3C(=O)C(Cc3ccccc3)N2C1=O (stereo not given),0% (inactive),94% (active),96.2% (active),-47% (inactive),92% (active),97.1% (active),-2% (inactive),89% (active),98.2% (active),-8% (inactive),95% (active),94.5% (active),-4% (inactive),95% (active),96.8% (active),-2% (inactive),97% (active),97% (active)
